{"source": "PubChem BioAssay (Tox21)", "note": "Calls of active or inactive are those of the source. Entries that show only a call come without a potency. Calls follow the shape of the full dose curve. Potency is read from the fitted curve at half-maximal effect."}
{"target": "Estrogen receptor (Homo sapiens) (UniProt P03372)", "sequence (P03372 whole entry, looked up)": "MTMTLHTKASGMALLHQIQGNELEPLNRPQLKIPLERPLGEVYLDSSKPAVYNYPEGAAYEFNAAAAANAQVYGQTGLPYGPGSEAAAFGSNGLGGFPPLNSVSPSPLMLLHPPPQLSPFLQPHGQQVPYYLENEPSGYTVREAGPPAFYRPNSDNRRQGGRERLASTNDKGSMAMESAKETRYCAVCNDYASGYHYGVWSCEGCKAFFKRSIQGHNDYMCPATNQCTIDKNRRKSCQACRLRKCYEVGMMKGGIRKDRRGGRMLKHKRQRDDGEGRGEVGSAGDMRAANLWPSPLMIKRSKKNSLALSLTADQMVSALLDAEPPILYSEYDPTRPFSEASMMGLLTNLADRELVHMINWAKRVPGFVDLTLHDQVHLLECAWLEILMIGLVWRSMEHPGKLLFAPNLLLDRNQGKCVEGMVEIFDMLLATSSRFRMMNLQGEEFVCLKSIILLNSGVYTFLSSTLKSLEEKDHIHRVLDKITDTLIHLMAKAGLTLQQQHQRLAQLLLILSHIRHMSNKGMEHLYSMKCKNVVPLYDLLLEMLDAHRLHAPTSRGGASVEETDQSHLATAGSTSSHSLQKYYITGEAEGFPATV", "assay": "qHTS assay to identify small molecule agonists of the estrogen receptor alpha (ER-alpha) signaling pathway in the presence of an antagonist (AID 1259383); also: nearly all actives have a fitted effect of over 15% in size", "conditions": "VM7Luc4E2 cells, ERE-luciferase, +ICI-182,780, 22 h; series mostly up to 92.4 µM", "excerpt": "National Center for Advancing Translational Sciences [NCATS] NIH Chemical Genomics Center [NCGC] U.S. Environmental Protection Agency [EPA] National Institutes of Environmental Health Sciences [NIEHS] National Toxicology Program [NTP] Assay overview: Estrogen receptor (ER), a member of nuclear hormone receptor plays an important role in development, metabolic homeostasis and reproduction. Two subtypes of ER, ER-alpha and ER-beta, have similar expression patterns with some uniqueness in both types. Endocrine disrupting chemicals (EDCs) and their interactions with steroid hormone receptors like ER causes disruption of normal endocrine function. Therefore, it is important to understand the effect of environmental chemicals in ER signaling pathway. For identifying ER agonists, VM7Luc4E2 cell line has been used in the current assay. VM7Luc4E2 cell line (provided by Denison MS, University of California) endogenously expresses full-length ER-alpha and is stably transfected with a plasmid containing four estrogen responsive elements (ERE) upstream of a luciferase reporter gene. This current screening for measuring luciferase reporter gene activity using VM7Luc4E2 cells against Tox21 10K library collection is a confirmation study on agonist mode screening in presence of ER-antagonist (ICI-182,780) at 10.0nM final concentration.\nAssay Protocol Summary: VM7Luc4E2 cells were cultured in phenol red free assay medium containing 10% charcoal stripped FBS for 5 days prior to the assay. The cells were dispensed at 4,000 cells in 4uL of assay medium per well into white wall/solid-bottom 1536-well plates (Corning Life Sciences, Corning, NY) using a Multidrop Combi (Thermo Fisher Scientific Inc., Waltham, MA) dispenser. After the assay plates were incubated at 37C and 5% CO2 for 24hr, 1uL of 10.0nM (final concentration) ICI-182,780 or assay buffer was added using two separate tips of Flying Reagent Dispenser (FRD, Aurora Discovery, San Diego, CA). Then 23nL of compounds dissolved in DMSO at 15 concentrations and positive controls or DMSO only was transferred to the assay plates by a Pintool station (Wako, San Diego, CA). The assay plates were incubated at 37C and 5% CO2 for 22hr. For luciferase read, 4uL/well ONE-Glo reagent (Promega Corporation, Madison, WI) was added to each well using FRD and after 30min incubation at room temperature, luminescence signal was measured on ViewLux plate reader (PerkinElmer, Shelton, CT)."}
{"smiles": "CC(C)c1ccc(OP(=O)(Oc2ccc(C(C)C)cc2)Oc2ccc(C(C)C)cc2)cc1", "Potency": "inactive"}
{"smiles": "CCc1ccccc1N", "Potency": "inactive"}
{"smiles": "C=CCN1C[C@H](C)N([C@H](c2ccc(C(=O)N(CC)CC)cc2)c2cccc(OC)c2)C[C@H]1C", "Potency": "inactive"}
{"smiles": "CCCCC1C(=O)NC(=O)N(C2CCCCC2)C1=O", "note": "(stereo not given)", "Potency": "inactive"}
{"smiles": "CCC(C)(C)c1ccc(O)c(C(C)(C)CC)c1", "Potency": "inactive"}
{"smiles": "CCC(C)(C)O", "Potency": "inactive"}
{"smiles": "O=[N+]([O-])O[C@H]1CO[C@H]2[C@@H]1OC[C@H]2O[N+](=O)[O-]", "Potency": "inactive"}
{"smiles": "CN1CC[C@]23c4c5ccc(O)c4O[C@H]2[C@@H](O)CC[C@H]3[C@H]1C5", "Potency": "inactive"}
{"smiles": "CCOC(=O)c1cncn1C(C)c1ccccc1", "note": "(stereo not given)", "Potency": "inactive"}
{"smiles": "CCC1(CC)C(=O)NC(=O)NC1=O", "Potency": "inactive"}
{"smiles": "C=C(Cl)Cl", "Potency": "inactive"}
{"smiles": "O=[N+]([O-])c1cc(Cl)c(Cl)cc1Cl", "Potency": "inactive"}
{"smiles": "C1CCNCC1", "Potency": "inactive"}
{"smiles": "Oc1cccc(Cl)c1", "Potency": "inactive"}
{"smiles": "C[C@H](N)[C@H](O)c1ccc(O)c(O)c1", "Potency": "inactive"}
{"smiles": "NCCc1cc(O)c(O)cc1O", "Potency": "inactive"}
{"smiles": "COc1cc(CC(C)N)c(OC)cc1Br", "note": "(stereo not given)", "Potency": "inactive"}
{"smiles": "CCC(=O)O[C@@H]1C=C2CCC3C(CCC4(C)C3CC[C@@H]4OC(=O)CC)C2CC1", "note": "(stereo not given in full)", "Potency": "0.531 µM (active)"}
{"smiles": "CCCCCCCCCCCC[N+](C)(C)CCOc1ccccc1", "Potency": "inactive"}
{"smiles": "FC(Cl)(Cl)C(F)(Cl)Cl", "Potency": "inactive"}
{"smiles": "NC(=S)c1c(Cl)cccc1Cl", "Potency": "inactive"}
{"smiles": "OCC1CO1", "note": "(stereo not given)", "Potency": "inactive"}
{"smiles": "CCOP(=S)(OCC)SCSc1cc(Cl)ccc1Cl", "Potency": "inactive"}
{"smiles": "N#CC(C#N)=Cc1ccc(O)c(O)c1", "Potency": "inactive"}
{"smiles": "CCN(C(C)=O)c1cccc(-c2ccnc3c(C#N)cnn23)c1", "Potency": "inactive"}
{"smiles": "CN(C1CCCCC1)C1CCCCC1", "Potency": "inactive"}
{"smiles": "CCOP(=O)(O)C(N)=O", "Potency": "inactive"}
{"smiles": "CCC1(C2=NCCN2)Cc2ccccc2O1", "note": "(stereo not given)", "Potency": "3.35 µM (active)"}
{"smiles": "O=C(CCl)CCl", "Potency": "inactive"}
{"smiles": "CCNC(=O)NC(=O)/C(C#N)=N/OC", "Potency": "inactive"}
{"smiles": "CCCCC#N", "Potency": "inactive"}
{"smiles": "O=C(O)C(F)(F)C(F)(F)C(F)(F)C(F)(F)C(F)(F)F", "Potency": "inactive"}
{"smiles": "O=C(O)C(F)(F)C(F)(F)C(F)(F)C(F)(F)C(F)(F)C(F)(F)C(F)(F)C(F)(F)F", "Potency": "inactive"}
{"smiles": "COC(=O)Cc1ccccc1", "Potency": "inactive"}
{"smiles": "CN1C[C@H](C(=O)N[C@]2(C)O[C@@]3(O)[C@@H]4CCCN4C(=O)[C@H](Cc4ccccc4)N3C2=O)C=C2c3cccc4[nH]cc(c34)C[C@H]21", "Potency": "inactive"}
{"smiles": "CCCBr", "Potency": "inactive"}
{"smiles": "CN(C)c1ccc(N=O)cc1", "Potency": "inactive"}
{"smiles": "Cc1nc2ccccc2c(=O)n1-c1ccccc1Cl", "Potency": "inactive"}
{"smiles": "CCOP(=S)(S)OCC", "Potency": "inactive"}
{"smiles": "CCCCNC(=O)OCC#CI", "Potency": "inactive"}
